The panel holds about 79,000 compounds, 15% with a hit somewhere; the sample as a whole holds those more often. Calls of active or inactive are those of the source. No stated cut-off is given here; in the data, active means growth inhibition above about 70%; inactive means the rest.
What was measured:
[1] = NCI Yeast Anticancer Drug Screen. Data for the rad52 strain (AID 147);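 further: 0% = growth of vehicle-treated control cultures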; settings: S. cerevisiae rad52 mutant growth inhibition, stronger effect = higher value
Procedure, shortened: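 DNA repair-defective yeast; compound exposure; growth scored against vehicle controls.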

[2] = NCI Yeast Anticancer Drug Screen. Data for the rad50EPP+ strain (AID 151);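 further: 0% = growth of vehicle-treated control cultures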; settings: S. cerevisiae rad50 mutant strain, stronger effect = higher value
Procedure, shortened: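 rad50EPP+ yeast treated with test compounds. Readout: growth vs vehicle control.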

[3] = NCI Yeast Anticancer Drug Screen. Data for the mgt1 strain (AID 153); settings: S. cerevisiae mgt1 mutant growth inhibition, stronger effect = higher value
Procedure, shortened: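 Growth inhibition relative to vehicle controls was scored for the mgt1 yeast strain after compound exposure.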

[4] = NCI Yeast Anticancer Drug Screen. Data for the rad50 strain (AID 155);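 further: 0% = growth of vehicle-only cultures of the same strain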; settings: S. cerevisiae rad50 strain growth inhibition, stronger effect = higher value
Procedure, shortened: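 Yeast carrying a defined DNA repair defect were exposed to test compounds, and growth was compared with vehicle-treated controls to give percent inhibition.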

[5] = NCI Yeast Anticancer Drug Screen. Data for the mec2-1 strain (AID 157); settings: S. cerevisiae mec2-1 strain, stronger effect = higher value
Procedure, shortened: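 Growth inhibition is read against vehicle-treated controls after compound exposure of the mec2-1 yeast strain, which is defective in DNA damage repair or cell cycle control.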

[6] = NCI Yeast Anticancer Drug Screen. Data for the rad14 strain (AID 159);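 further: 0% = growth of vehicle-treated control cultures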; settings: S. cerevisiae rad14 strain growth inhibition, stronger effect = higher value
Procedure, shortened: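 Yeast cells carrying a defined DNA-repair defect were exposed to compounds, and growth inhibition was calculated relative to vehicle-treated control cultures.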

[7] = NCI Yeast Anticancer Drug Screen. Data for the sgs1 mgt1 strain (AID 161);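 further: 0% = growth of cultures given vehicle only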; settings: S. cerevisiae sgs1 mgt1 strain, stronger effect = higher value
Procedure, shortened: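 Percent growth inhibition was derived by comparing compound-exposed mutant yeast with vehicle-exposed cultures. The strain carries alterations in DNA damage repair.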

[8] = NCI Yeast Anticancer Drug Screen. Data for the CLN2oe strain (AID 163);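 further: 0% = growth of vehicle-only control cultures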; settings: S. cerevisiae CLN2oe strain, stronger effect = higher value
Procedure, shortened: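 Compound-treated yeast; growth vs vehicle ctrl = % inhibition. Genetically altered strain (cell-cycle control).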

[9] = NCI Yeast Anticancer Drug Screen. Data for the cln2 rad14 strain (AID 165);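 further: 0% = growth equal to vehicle treated cultures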; settings: S. cerevisiae cln2 rad14 strain, stronger effect = higher value
Procedure, shortened: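 Growth inhibition, relative to vehicle-treated controls, is the read-out. The test organism is a yeast strain with defined genetic alterations, cln2 rad14.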

[10] = NCI Yeast Anticancer Drug Screen. Data for the bub3 strain (AID 167); settings: S. cerevisiae bub3 mutant strain, stronger effect = higher value
Procedure, shortened: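 Compounds were applied to a genetically altered yeast strain carrying a cell-cycle control defect. Growth inhibition was scored against vehicle-treated controls.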

[11] = NCI Yeast Anticancer Drug Screen. Data for the wt2 strain (AID 169);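 further: 0% = growth of vehicle-treated yeast cultures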; settings: S. cerevisiae wt2 strain growth inhibition, stronger effect = higher value
Procedure, shortened: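 Compound exposure of yeast; growth compared with vehicle controls; inhibition reported.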

[12] = NCI Yeast Anticancer Drug Screen. Data for the mlh1 strain (AID 171);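 further: 0% = growth of vehicle-treated control cultures of the same strain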; settings: S. cerevisiae mlh1 strain growth inhibition, stronger effect = higher value
Procedure, shortened: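 Compounds are applied to a genetically altered yeast strain, and its growth is compared with that of vehicle-treated cultures to give percent inhibition.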

[13] = NCI Yeast Anticancer Drug Screen. Data for the sgs1 strain (AID 173);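 further: 0% = growth of vehicle-only control cultures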; settings: S. cerevisiae sgs1 mutant, stronger effect = higher value
Procedure, shortened: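 Compounds applied to genetically altered yeast; growth compared with vehicle-treated cultures to give % inhibition.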

[14] = NCI Yeast Anticancer Drug Screen. Data for the mlh1 rad18 strain (AID 175); settings: S. cerevisiae mlh1 rad18 strain growth inhibition, stronger effect = higher value
Procedure, shortened: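 Cells of a genetically altered yeast strain, deficient in DNA damage repair, were treated with compound. Their growth was then compared with that of vehicle-treated cultures to give inhibition.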

[15] = NCI Yeast Anticancer Drug Screen. Data for the rad18 strain (AID 177); settings: S. cerevisiae rad18 mutant growth inhibition, stronger effect = higher value
Procedure, shortened: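 Compounds are applied to a repair-deficient yeast strain, and growth is compared with that of vehicle-treated cultures to give percent inhibition.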

[16] = NCI Yeast Anticancer Drug Screen. Data for the wt1 strain (AID 149);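 further: 0% = growth of vehicle-treated wt1 cultures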; settings: S. cerevisiae wt1 strain (SPY 50644) growth inhibition, stronger effect = higher value
Procedure, shortened: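 Yeast wt1 strain exposed to compounds; growth inhibition measured relative to vehicle-treated controls.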

[17] = at 5.0 µM (retest, dose inferred, filed as 0.5)
[18] = at 50.0 µM (retest, dose inferred, filed as 5.0)

Measured: growth inhibition

COC1CCC(O)C(/C=C/[N+](=O)[O-])C1 (stereo unspecified)
active: [1]; at 3.7 µM 81% | [1]; at 11.0 µM 99% | [1]; at 33.0 µM 99% | [1]; at 100.0 µM 99% | [2]; at 33.0 µM 94% | [2]; at 100.0 µM 99% | [3]; at 11.0 µM 99% | [3]; at 33.0 µM 100% | [3]; at 100.0 µM 99% | [4]; at 3.7 µM 83% | [4]; at 11.0 µM 99% | [4]; at 33.0 µM 99% | [4]; [18] 99% | [4]; at 50.0 µM 98.7% | [4]; at 100.0 µM 99% | [5]; at 11.0 µM 100% | [5]; at 33.0 µM 99% | [5]; [18] 100% | [5]; at 50.0 µM 99.6% | [5]; at 100.0 µM 99% | [6]; at 11.0 µM 99% | [6]; at 33.0 µM 99% | [6]; at 100.0 µM 99% | [7]; [18] 100% | [7]; at 50.0 µM 98.2% | [8]; at 11.0 µM 99% | [8]; at 33.0 µM 99% | [8]; at 100.0 µM 99% | [9]; [18] 99% | [9]; at 50.0 µM 89.8% | [10]; [17] 79% | [10]; at 11.0 µM 99% | [10]; at 33.0 µM 99% | [10]; [18] 100% | [10]; at 50.0 µM 98.7% | [10]; at 100.0 µM 99% | [11]; at 11.0 µM 99% | [11]; at 33.0 µM 99% | [11]; at 100.0 µM 99% | [12]; at 3.7 µM 79% | [12]; at 11.0 µM 99% | [12]; at 33.0 µM 99% | [12]; at 100.0 µM 100% | [13]; at 11.0 µM 99% | [13]; at 33.0 µM 99% | [13]; at 100.0 µM 98% | [14]; [17] 79% | [14]; [18] 99% | [14]; at 50.0 µM 98.2% | [15]; at 11.0 µM 99% | [15]; at 33.0 µM 99% | [15]; at 100.0 µM 99%
inactive: [1]; at 1.2 µM 27% | [2]; at 1.2 µM 6% | [2]; at 3.7 µM 19% | [2]; at 11.0 µM 56% | [3]; at 1.2 µM 8% | [3]; at 3.7 µM 63% | [4]; at 1.2 µM 29% | [4]; [17] 50% | [5]; at 1.2 µM 5% | [5]; at 3.7 µM 42% | [5]; [17] 21% | [6]; at 1.2 µM 7% | [6]; at 3.7 µM 42% | [7]; [17] 67% | [8]; at 1.2 µM 0% | [8]; at 3.7 µM 15% | [9]; [17] 17% | [10]; at 1.2 µM 4% | [10]; at 3.7 µM 32% | [11]; at 1.2 µM 9% | [11]; at 3.7 µM 66% | [12]; at 1.2 µM 13% | [13]; at 1.2 µM 13% | [13]; at 3.7 µM 68% | [15]; at 1.2 µM 12% | [15]; at 3.7 µM 65%

CS(=O)(=O)SCc1ccc([N+](=O)[O-])cc1
active: [1]; at 11.0 µM 90% | [1]; at 33.0 µM 99% | [1]; at 100.0 µM 97% | [16]; at 33.0 µM 99% | [16]; at 100.0 µM 98% | [3]; at 33.0 µM 99% | [3]; at 100.0 µM 98% | [4]; at 11.0 µM 97% | [4]; at 33.0 µM 99% | [4]; [18] 93% | [4]; at 50.0 µM 97.9% | [4]; at 100.0 µM 97% | [5]; at 11.0 µM 85% | [5]; at 33.0 µM 99% | [5]; [18] 96% | [5]; at 50.0 µM 98% | [5]; at 100.0 µM 97% | [6]; at 33.0 µM 99% | [6]; at 100.0 µM 97% | [7]; [18] 95% | [7]; at 50.0 µM 98.1% | [8]; at 33.0 µM 98% | [8]; at 100.0 µM 97% | [9]; [18] 94% | [9]; at 50.0 µM 96.5% | [10]; at 11.0 µM 97% | [10]; at 33.0 µM 99% | [10]; [18] 94% | [10]; at 50.0 µM 98.8% | [10]; at 100.0 µM 96% | [11]; at 33.0 µM 99% | [11]; at 100.0 µM 97% | [12]; at 11.0 µM 70% | [12]; at 33.0 µM 99% | [12]; at 100.0 µM 97% | [13]; at 11.0 µM 97% | [13]; at 33.0 µM 99% | [13]; at 100.0 µM 97% | [14]; [18] 93% | [14]; at 50.0 µM 98% | [15]; at 11.0 µM 90% | [15]; at 33.0 µM 99% | [15]; at 100.0 µM 97%
inactive: [1]; at 1.2 µM 7% | [1]; at 3.7 µM 30% | [16]; at 1.2 µM -5% | [16]; at 3.7 µM 1% | [16]; at 11.0 µM 38% | [3]; at 1.2 µM -2% | [3]; at 3.7 µM -4% | [3]; at 11.0 µM 61% | [4]; at 1.2 µM 1% | [4]; at 3.7 µM 41% | [4]; [17] 20% | [5]; at 1.2 µM 3% | [5]; at 3.7 µM 4% | [5]; [17] -25% | [6]; at 1.2 µM 5% | [6]; at 3.7 µM 18% | [6]; at 11.0 µM 69% | [7]; [17] -11% | [8]; at 1.2 µM -2% | [8]; at 3.7 µM 7% | [8]; at 11.0 µM 57% | [9]; [17] -35% | [10]; at 1.2 µM 6% | [10]; at 3.7 µM 40% | [10]; [17] 51% | [11]; at 1.2 µM -1% | [11]; at 3.7 µM -3% | [11]; at 11.0 µM 69% | [12]; at 1.2 µM 6% | [12]; at 3.7 µM 14% | [13]; at 1.2 µM -3% | [13]; at 3.7 µM 39% | [14]; [17] -31% | [15]; at 1.2 µM 7% | [15]; at 3.7 µM 29%

Reference: PubChem BioAssay (NCI)
